Laboratory results: PubChem BioAssay (NCI)
About 79,000 compounds went through this panel and 15% of them were active in at least one assay; those are over-represented in the sample as a whole. The source made the active and inactive calls. Rule as the data show it: active = growth inhibition above about 70%; inactive = the rest.

Test: NCI Yeast Anticancer Drug Screen. Data for the CLN2oe strain (AID 163);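 also: 0% = growth of vehicle-only control cultures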
Conditions: S. cerevisiae CLN2oe strain, at 11.0 µM, stronger effect = higher value
In short: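 Whole-cell yeast growth assay. A strain engineered for altered cell-cycle control received compound, and inhibition relative to vehicle-treated cultures was recorded.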

Compound | growth inhibition
Cc1cccc2c(C(O)CBr)cc(-c3ccc(Cl)cc3)nc12 (stereo not given) | 98% (active)
CN(C)C[C@H]1CC[C@@H](CN(C)C)C1=O | 9% (inactive)
CC1=C(SCCO)C(=O)c2ccccc2C1=O | -2% (inactive)
COC(=O)CCNc1c2ccccc2nc2cccc([N+](=O)[O-])c12 | 89% (active)
CC(/C=C/c1ccc2c(c1)OCO2)[N+](=O)[O-] (stereo not given) | 99% (active)
COC(=O)C1=C(C)NC(C)=C(C(=O)OCCCN2CCC(c3ccccc3)(c3ccccc3)CC2)C1c1cccc([N+](=O)[O-])c1 (stereo not given) | 96% (active)
CCOC(=O)c1cnc2c(C(F)(F)F)cccc2c1N=[N+]=[N-] | -2% (inactive)
O=[N+]([O-])c1cc2no[n+]([O-])c2cc1N1CCCCC1 | 96% (active)
COC(=O)c1ccc(NCC2=CC(=O)C=CC2=O)cc1O | 78% (active)
CCCCCCCCNC(=O)C1=C(C)NC(C)=C(C(=O)NCCCCCCCC)C1 | -1% (inactive)
S=C(Nc1ccc(Cl)c(Cl)c1)SCc1ccc2c(c1)OCO2 | 99% (active)
O=S(=O)(CCCl)c1ccccc1Cl | 3% (inactive)
Nc1ccccc1CC(O)C(=O)O (stereo not given) | 13% (inactive)
CN(C)c1ccc(Sc2ccc3nc(N)nc(N)c3c2)cc1 | 17% (inactive)
CC(C)C1=CCC2C(=C1)CCC1C(C)(C(=O)O)CCCC21C (stereo not given) (tested in a mixture with another compound) | -16% (inactive)
Cc1ccc(S(=O)(=O)Oc2cc(Cl)c(Cl)cc2Cl)cc1 | -10% (inactive)
CSC(=S)Nc1cc(C)ccn1 | 31% (inactive)
CC(C)c1cc(C(C)C)c(O)c(C([O-])[O-])c1.CC(C)c1cc(C(C)C)c(O)c(C([O-])[O-])c1.CC(C)c1cc(C(C)C)c(O)c(C([OH2+])[OH2+])c1.CC(C)c1cc(C(C)C)c(O)c(C([OH2+])[OH2+])c1.[Cu+2].[Cu+2].[OH3+].[OH3+] | 34% (inactive)
Cc1cc(I)ccc1N | -3% (inactive)
CC(Br)C(=O)c1ccc2cc(Br)c3ccccc3c2c1 (stereo not given) | -7% (inactive)

Compound | growth inhibition
O=C(Nc1ccccc1)OCCc1ccc(Cl)c(Cl)c1 | 26% (inactive)
O=Cc1cccc2ccc3ccccc3c12 | 9% (inactive)
O=[N+]([O-])CC(SCc1ccccc1)c1ccc2c(c1)OCO2 (stereo not given) | 42% (inactive)
CC1(Cl)CC(O)C2(CC1Br)C1(C)OC1C1OC1(Br)C2(C)C (stereo not given) | 5% (inactive)
Cc1cc(O)cc(O)c1N=Nc1ccc([N+](=O)[O-])cc1 | 30% (inactive)
CCCCCCCCCCCCCC[N+](C)(CC(=O)[O-])Cc1ccccc1 (stereo not given) | 99% (active)
CC1=NN(c2cccc(Cl)c2)C(=O)C1 | -1% (inactive)
CC(=O)OCc1ccc(O)c(C=O)c1 | 11% (inactive)
Cc1ccc2ccc3cccc4ccc1c2c34 | -4% (inactive)
Cc1nc(-[n+]2nc(-c3ccncc3)nn2-c2ccccc2)sc1C | -6% (inactive)
C(CCSC1=NCCN1)CSC1=NCCN1 (tested in a mixture with another compound) | 29% (inactive)
CCCCCCCCCCC(=O)Cl | -25% (inactive)
COC1C=COC2(C)Oc3c(C)c(O)c4c(c3C2=O)/C(=N/C2CCC(O)OC2C)C=C(NC(=O)/C(C)=C\C(=O)C2CC2C(O)C(C)C(O)C(C)C(OC(C)=O)C1C)C4=O (stereo not given) | -8% (inactive)
S=c1[nH]nc(Nc2ccc(Cl)cc2)s1 | -13% (inactive)
O=C1CSC(/C=C/c2ccccc2)N1c1ccc(-c2ccc(-n3c(-c4ccccc4)nc4ccccc4c3=O)cc2)cc1 (stereo not given) | -6% (inactive)
O=C1C=CC(=O)N1c1ccc2c(c1)Cc1cc(NC(=O)C(F)(F)F)ccc1-2 | 18% (inactive)
Brc1ccc(-c2cc3c(cc2C2SCCS2)OCO3)cc1 | -28% (inactive)
Oc1ccc2ccccc2c1C(c1ccc(Cl)cc1)c1c(O)ccc2ccccc12 | 21% (inactive)
C[CH2][Sn]([CH2]C)([O]C(=O)C(OC(C)=O)c1ccccc1)[O]C(=O)C(OC(C)=O)c1ccccc1 (stereo not given) | 4% (inactive)
Cc1ccc2ccc(O)cc2c1 | -9% (inactive)

Same assay, conditions: S. cerevisiae CLN2oe strain, at 33.0 µM, stronger effect = higher value

Compound | growth inhibition
Cc1cccc2c(C(O)CBr)cc(-c3ccc(Cl)cc3)nc12 (stereo not given) | 96% (active)
CN(C)C[C@H]1CC[C@@H](CN(C)C)C1=O | 29% (inactive)
CC1=C(SCCO)C(=O)c2ccccc2C1=O | 12% (inactive)
COC(=O)CCNc1c2ccccc2nc2cccc([N+](=O)[O-])c12 | 96% (active)
CC(/C=C/c1ccc2c(c1)OCO2)[N+](=O)[O-] (stereo not given) | 99% (active)
COC(=O)C1=C(C)NC(C)=C(C(=O)OCCCN2CCC(c3ccccc3)(c3ccccc3)CC2)C1c1cccc([N+](=O)[O-])c1 (stereo not given) | 98% (active)
CCOC(=O)c1cnc2c(C(F)(F)F)cccc2c1N=[N+]=[N-] | 21% (inactive)
O=[N+]([O-])c1cc2no[n+]([O-])c2cc1N1CCCCC1 | 97% (active)
COC(=O)c1ccc(NCC2=CC(=O)C=CC2=O)cc1O | 96% (active)
CCCCCCCCNC(=O)C1=C(C)NC(C)=C(C(=O)NCCCCCCCC)C1 | 0% (inactive)
S=C(Nc1ccc(Cl)c(Cl)c1)SCc1ccc2c(c1)OCO2 | 99% (active)
O=S(=O)(CCCl)c1ccccc1Cl | 68% (inactive)
Nc1ccccc1CC(O)C(=O)O (stereo not given) | 25% (inactive)
CN(C)c1ccc(Sc2ccc3nc(N)nc(N)c3c2)cc1 | -11% (inactive)
CC(C)C1=CCC2C(=C1)CCC1C(C)(C(=O)O)CCCC21C (stereo not given) (tested in a mixture with another compound) | 40% (inactive)
Cc1ccc(S(=O)(=O)Oc2cc(Cl)c(Cl)cc2Cl)cc1 | -18% (inactive)
CSC(=S)Nc1cc(C)ccn1 | 26% (inactive)
CC(C)c1cc(C(C)C)c(O)c(C([O-])[O-])c1.CC(C)c1cc(C(C)C)c(O)c(C([O-])[O-])c1.CC(C)c1cc(C(C)C)c(O)c(C([OH2+])[OH2+])c1.CC(C)c1cc(C(C)C)c(O)c(C([OH2+])[OH2+])c1.[Cu+2].[Cu+2].[OH3+].[OH3+] | 58% (inactive)
Cc1cc(I)ccc1N | 79% (active)
CC(Br)C(=O)c1ccc2cc(Br)c3ccccc3c2c1 (stereo not given) | -4% (inactive)

Compound | growth inhibition
O=C(Nc1ccccc1)OCCc1ccc(Cl)c(Cl)c1 | 53% (inactive)
O=Cc1cccc2ccc3ccccc3c12 | 15% (inactive)
O=[N+]([O-])CC(SCc1ccccc1)c1ccc2c(c1)OCO2 (stereo not given) | 97% (active)
CC1(Cl)CC(O)C2(CC1Br)C1(C)OC1C1OC1(Br)C2(C)C (stereo not given) | 31% (inactive)
Cc1cc(O)cc(O)c1N=Nc1ccc([N+](=O)[O-])cc1 | 42% (inactive)
CCCCCCCCCCCCCC[N+](C)(CC(=O)[O-])Cc1ccccc1 (stereo not given) | 99% (active)
CC1=NN(c2cccc(Cl)c2)C(=O)C1 | -15% (inactive)
CC(=O)OCc1ccc(O)c(C=O)c1 | -12% (inactive)
Cc1ccc2ccc3cccc4ccc1c2c34 | -13% (inactive)
Cc1nc(-[n+]2nc(-c3ccncc3)nn2-c2ccccc2)sc1C | 25% (inactive)
C(CCSC1=NCCN1)CSC1=NCCN1 (tested in a mixture with another compound) | 97% (active)
CCCCCCCCCCC(=O)Cl | -18% (inactive)
COC1C=COC2(C)Oc3c(C)c(O)c4c(c3C2=O)/C(=N/C2CCC(O)OC2C)C=C(NC(=O)/C(C)=C\C(=O)C2CC2C(O)C(C)C(O)C(C)C(OC(C)=O)C1C)C4=O (stereo not given) | 3% (inactive)
S=c1[nH]nc(Nc2ccc(Cl)cc2)s1 | -11% (inactive)
O=C1CSC(/C=C/c2ccccc2)N1c1ccc(-c2ccc(-n3c(-c4ccccc4)nc4ccccc4c3=O)cc2)cc1 (stereo not given) | -9% (inactive)
O=C1C=CC(=O)N1c1ccc2c(c1)Cc1cc(NC(=O)C(F)(F)F)ccc1-2 | 26% (inactive)
Brc1ccc(-c2cc3c(cc2C2SCCS2)OCO3)cc1 | -10% (inactive)
Oc1ccc2ccccc2c1C(c1ccc(Cl)cc1)c1c(O)ccc2ccccc12 | 83% (active)
C[CH2][Sn]([CH2]C)([O]C(=O)C(OC(C)=O)c1ccccc1)[O]C(=O)C(OC(C)=O)c1ccccc1 (stereo not given) | 47% (inactive)
Cc1ccc2ccc(O)cc2c1 | -17% (inactive)
